The values below come from PubChem BioAssay (NCATS).

Records with an inconclusive call do not appear. A number with no mark means an inactive call. Calls come from the whole dose curve; as a rule, active = well fitted inhibition curve with a large enough effect; inconclusive = small, poorly fitted or top-dose-only effect; inactive = flat fitted curve, though single readings scatter.

The test can be described thus: qHTS for Inhibitors of Plasmodium falciparum (DD2) proliferation (AID 504314). The conditions noted are these: P. falciparum Dd2 in erythrocytes, SYBR Green growth, 72 h; series mostly up to 1.12 µM; activity, negative = inhibition: at the top concentration. From the text:
Plasmodium falciparum is a virulent malarial parasite that kills 1-2 million people worldwide each year. Malaria not only inflicts tremendous suffering and morbidity on the human population, but has dramatically influenced the course of civilization with profound sociological and economic implications (Shah, S. 2010). Transmitted by mosquitoes, the sporozoite form of the parasite enters the blood stream to infect hepatocytes, where they become merozoites that infect red blood cells (erythrocytes). Within erythrocytes, merozoites begin a […] cycle of growth and division, after which the parasite is released to infect new red blood cells. Gametocytes, which form within erythrocytes as well, circulate in the bloodstream and are ingested by the mosquito, thereby completing the life cycle (see CDC website). To profile malarial lines for differential chemical responses and to identify inhibitors of malarial growth, an assay that measures P. falciparum growth and replication within erythrocytes was employed. This assay uses a DNA binding fluorescent dye (SYBR Green) to detect parasite DNA following cell lysis. Because mature erythrocytes lack DNA, only Plasmodium-derived DNA is detected. The P. falciparum line cp250, derived from a malarial isolate from Cambodia, (Mu, J., et al. 2010) was added to the panel of lines, Dd2, HB3, 7G8 and GB4 in this study.
Laboratory of Assay Development and Screening Technology [ADST] and NIH Chemical Genomics Center [NCGC]
Boston University, Chemistry Department, Center for Chemical Methodology and Library Development [CMLD-BU]
NIH National Institute of Allergy and Infectious Diseases [NIAID]
ADST Assay Protocol Summary:
The 1536-well SYBR Green viability assay was based on the method of Bennett et al (2004) and described previously in 1536-well format (Yuan J., et al. 2009). For screening 3 ul culture medium was dispensed into 1536 well black clear bottom plates (Aurora Biotechnologies) using a Multidrop Combi (Thermo Fisher Scientific Inc.), 23 nL compounds in DMSO were added by a pin transfer (Cleveland, P.H. and Koutz, P.J, 2005) using a pin tool-based delivery system (Kalypsys), and 5 ul of erythrocytes infected with P. falciparum one of five lines (cp250, Dd2, HB3, 7G8 or GB4, 0.3% parasitemia, 2.5% hematocrit final concentration) were added. The plates were incubated at 37C in a humidified incubator in 5% CO2 for 72 h, and 2 ul lysis buffer (20 mM Tris HCl, 10 mM EDTA, 0.16% saponin, 1.6% triton X, 10X SYBR Green I (supplied as 10,000X final concentration by Invitrogen) was added to each well. The plates were mixed for 25 sec with gentle shaking and incubated overnight at room temperature in the dark. The following morning, fluorescence intensity at 485(14) nm excitation and 535(25) nm emission wavelengths was measured on an EnVision (Perkin Elmer) plate reader. Plate reads were normalized relative to the control inhibitor (0.29 uM artemisinin) and vehicle (DMSO) wells present on each plate and then corrected by an algorithm using vehicle-only control plates at the beginning and end of the compound plate stack.
Shah, S. (2010). The Fever: how malaria has ruled humankind for 500,000 years. New York, Sarah Crichton Books.
CDC web site, http://www.cdc.gov/malaria/about/biology/index.html
Mu, J., Myers, R.A., Jiang, H., Liu, S., Ricklefs, S., Waisberg, M., Chotivanich, K., Wilairatana, P., Krudsood, S., White, N.J., et Plasmodium falciparum genome-wide scans for positive selection, recombination hot spots and resistance to antimalarial drugs Nature Genetics 2010, 42, pp 268-271
Bennett TN, Paguio, M., Gligorijevic, B., Seudieu, C., Kosar, A. D., Davidson, E., and Roepe, P. D. Novel, rapid, and inexpensive cell-based quantification of antimalarial drug efficacy Antimicrobial Agents Chemother. 2004, 48(5): pp 1807-10
Yuan J, Johnson RL, Huang RL, Wichterman J, Jiang HY, Hayton K, Fidock DA, Wellems TE, Inglese J, Austin CP, Su XZ. […]
(In general: qHTS replaces the single test concentration by a dilution series.)
Regarding `COC(=O)c1ccccc1S(=O)(=O)N1CCc2nc(-c3ccccc3)c3c(c2C1)CO[C@@H](C)C3`, the “activity, negative = inhibition” value was -6.63%. Take `COC/C=C/C1=CC2=CC(=O)C(C)(OC(=O)c3cnc4ccccc4n3)C(=O)C2=CN1c1ccc(OC)cc1` (stereo not given): the “activity, negative = inhibition” value is 4.08%. Turning to `CCN1C(=O)N[C@@H](c2cccs2)C(C(=O)OC)=C1C`, the “activity, negative = inhibition” value was 1.97%. `COC(=O)CCCC1=CC2=C(c3ccccc3)C(=O)C(C)(OC(=O)C3CCCC3)C(=O)C2=CN1CCCOC(C)C` (stereo not given): the “activity, negative = inhibition” value was 1.19%. As for `COC(=O)[C@@H]1[C@@H](C)N(CCc2cc(OC)c(OC)c(OC)c2)C(=O)N[C@H]1c1ccccc1`, the figure is 2.04%; as for `CCCCc1nc2c(c3c1C[C@H](C)OC3)CN(C(=O)Cc1cccc(OC)c1)CC2`, -2.48%.

Take `C=CCN1c2ccccc2[C@]23C[C@@H](C(=O)OC)N(C(=O)C4CCC4)C2=NC(C(=O)OC)=C(C(=O)OC)[C@H]13`: the “activity, negative = inhibition” value is -1.31%.

Take `CC=Cc1cc2ccccc2c2c(C(=O)OC)c(C(=O)OC)c(C(=O)OC)n12`: the “activity, negative = inhibition” value is -1.16% [at 6.11 µM]. As for `CCCCC1=CC2=CC(=O)C(C)(OC(=O)CC)C(=O)C2=CN1CCc1c[nH]c2ccccc12` (stereo not given), the “activity, negative = inhibition” value is 2.79%.

For the compound `COC(=O)CCC(=O)OC1(C)C(=O)C=C2C=C(C3CC3)N(C3CC3)C=C2C1=O` (stereo not given), the “activity, negative = inhibition” value was 1.21%.

As for `COC(=O)C(C(=O)OC)C1c2ccccc2C=C(C)N1C(=O)OC` (stereo not given), the “activity, negative = inhibition” value was 0.494%.

On to `COc1cccc([C@@H]2Oc3ccc(Br)cc3[C@H](O)[C@@H]2O)c1`, for which the “activity, negative = inhibition” value is -6.62% [at 6.11 µM]. Turning to `C=CCN1c2ccccc2[C@]23C[C@@H](C(=O)OC)N(S(=O)(=O)c4ccc(Br)cc4)C2=NC(C(=O)OC)=C(C(=O)OC)[C@H]13`, the “activity, negative = inhibition” value is 3.87%. To `COC(=O)CC1c2ccccc2C=C(/C=C/c2ccc3c(c2)OCO3)N1C(=O)OC` (stereo not given) belongs -2.67%. As for `C=CCOC(=O)N[C@H](C(C(=O)OC)=C(C)NCc1ccccc1)c1ccc(C)cc1`, the figure is -6.13% [at 6.11 µM].

For `COC(=O)C1=C(C(=O)OC)[C@@H]2Nc3ccccc3[C@@]23C[C@@H](C(=O)OC)N(S(=O)(=O)c2cccs2)C3=N1`, the “activity, negative = inhibition” value was 0.146%. For the compound `CCCCS(=O)(=O)N1CCc2nc(COc3ccccc3)c3c(c2C1)CO[C@@H](C)C3`, the “activity, negative = inhibition” value was -0.0713%. As for `COc1ccc(-c2nc3c(c4c2C[C@H](c2ccccc2)OC4)CN(C(=O)Cc2cccs2)CC3)c(C)c1`, the figure is -1.42%; as for `CC#CCN1c2ccccc2[C@]23C[C@@H](C(=O)OC)N(C(=O)c4ccc(Br)cc4)C2=NC(C(=O)OC)=C(C(=O)OC)[C@H]13`, 2.88%; as for `CCOC(=O)NN=C1C[C@@H](O)[C@@H](O)[C@@H]2[C@H]3C(=O)N(CC)C(=O)[C@@H]3CC[C@@H]12`, -4.7% [at 6.11 µM]. Take `COC(=O)C1=C(C(=O)OC)[C@@H]2N(C)c3ccc(OC)cc3[C@@]23C[C@@H](C(=O)OC)N(S(=O)(=O)c2ccc(C#N)cc2)C3=N1`: the “activity, negative = inhibition” value is -0.51%.

With `CC#CCN1c2ccccc2[C@]23C[C@@H](C(=O)OC)N(C(=O)CC(C)C)C2=NC(C(=O)OC)=C(C(=O)OC)[C@H]13`, the “activity, negative = inhibition” value was 6.26%. On to `C=C(C(C)=O)C(O)c1ccc2ccccc2c1` (stereo not given), for which the “activity, negative = inhibition” value was -7.46% [at 6.11 µM]. As for `CCCCS(=O)(=O)N1CCc2nc(-c3ccc(OC)cc3C)c3c(c2C1)CO[C@@H](c1ccccc1)C3`, the figure is -2.02%; as for `CCCCc1nc2c(c3c1C[C@H](C)OC3)CN(C(=O)NCCCC(=O)OCC)CC2`, 2.39%. As for `COCCN1C=C2C(=O)C(C)(OC(=O)CCC(=O)OC)C(=O)C=C2C=C1C1CC1` (stereo not given), the figure is -0.789%; as for `COC(=O)C1=C(C)N(Cc2ccco2)C(=O)N[C@@H]1c1ccco1`, 2.96%.

For `COC(=O)C1=C(C(=O)OC)[C@@H]2Nc3ccccc3[C@@]23C[C@@H](C(=O)OC)N(C(=O)c2ccc(Br)cc2)C3=N1`, the “activity, negative = inhibition” value was -4.38%. As for `COC(=O)C[C@H]1c2ccccc2[C@H]2C(=C[C@@H](C)[C@H]3C(=O)N(O)C(=O)[C@H]32)N1C(=O)OC`, the figure is -0.398%; as for `C=CCN1c2ccccc2[C@]23C[C@@H](C(=O)OC)N(C(C)=O)C2=NC(C(=O)OC)=C(C(=O)OC)[C@H]13`, 0.348%. Consider `CCOC(=O)CN1C(=O)N[C@@H](CCc2ccccc2)C(C(=O)OC)=C1C`, for which the “activity, negative = inhibition” value was 2.09%.

In the case of `COC(=O)CCC(=O)OC1(C)C(=O)C=C2C=C(C3CC3)N(CC3CC3)C=C2C1=O` (stereo not given), the “activity, negative = inhibition” value was -6.09%.

For the compound `CCOC(=O)OC[C@H]1O[C@H](c2ccccc2)C=C[C@H]1OC(=O)OCC`, the “activity, negative = inhibition” value was -3.14% [at 6.11 µM]. As for `CCOC(=O)N1C2=NC(C(=O)OC)=C(C(=O)OC)[C@@H]3N(C)c4ccc(OC)cc4[C@]23C[C@H]1C(=O)OC`, the figure is 2.7%; as for `CCN1C(=O)N(S(=O)(=O)c2ccc(C)cc2)[C@@H](c2ccccc2)C(C(=O)OC)=C1C`, 3.15%. To `CCN1C(=O)N(C)[C@@H](c2ccccc2)C(C(=O)OC)=C1C` belongs -1.23%. On to `CC(C)(C)N1C(=O)[C@@H]2[C@H]3[C@H](O)[C@H](O)CC(=NOCc4ccccc4)[C@H]3CC[C@H]2C1=O`, for which the “activity, negative = inhibition” value was 2.91% [at 6.11 µM]. With `Cc1cc2c(c(=O)n1-c1ccccc1)[C@H]1O[C@](c3ccsc3)(Cc3cc(C#N)ccc31)O2`, the “activity, negative = inhibition” value was -12.3% [at 6.11 µM]. As for `CCCCn1c(C)cc2c(c1=O)[C@H]1O[C@](c3ccsc3)(Cc3ccccc31)O2`, the figure is -11% [at 6.11 µM]; as for `COC(=O)C1=C(C(=O)OC)[C@@H]2N(C)c3ccc(OC)cc3[C@@]23C[C@@H](C(=O)OC)N(S(=O)(=O)c2ccc(OC)cc2)C3=N1`, -0.78%.
